Experimental data taken from PubChem BioAssay (NCI).
The panel holds about 83,000 compounds, 20% with a hit somewhere; the sample as a whole holds those more often.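 Testing used 96-well plates and a 48-hour single-concentration exposure. Example: -40 means 40% of the starting cells died.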 Activity calls are given as the source filed them. Rule for the calls: active = growth percent below 10; inactive = the rest.

The molecules below were run on HL-60(TB) leukemia (assay: NCI-60 one-dose screen, 48 h (100 = growth as untreated, 0 = no growth, -100 = all killed)). Conditions: 10 µM unless noted.
With `c1ccc2[nH]c(-c3ccc(Nc4nc(N5CCCC5)nc5[nH]ncc45)cc3)nc2c1` the growth was -32.8% (active). For `C=C1C(=O)O[C@H]2[C@H]1CC/C(CNC(=O)/C=C/c1ccccc1)=C\CC[C@@]1(C)O[C@@H]21`, the growth was -31.3% (active). In the case of `NCCSC(C[N+](=O)[O-])c1ccccc1Cl` (centres undefined), the growth is reported as 31.8% (inactive). For `CCN(c1ccc(C(=O)N2CCN(c3ccccc3)CC2)cc1)S(C)(=O)=O`, the growth was 99.4% (inactive). `OCCS` was tested, and the growth was 98.4% (inactive). With `CCCCCc1ccc(C)cc1OC(=O)CCl` the growth was 114% (inactive). In the case of `COC(=O)C1NC(=S)N(c2ccc(Cl)cc2)C1/C=C/c1ccccc1` (centres undefined), the growth is reported as 92.8% (inactive). In the case of `CSc1nc(-c2ccc(F)cc2)c(C#N)c(N2CCOCC2)n1`, the growth is reported as 79.6% (inactive). `CCn1cc(C(=O)O)c(=O)c2cc(F)c(N3CCN(CC(=O)Nc4ccc(S(=O)(=O)Nc5nccc(C)n5)cc4)C(C)C3)c(F)c21` (centres undefined) was tested, and the growth was 115% (inactive). `COc1cc(Nc2c3ccc(Cl)cc3nc3ccc(OC)cc23)c2ncccc2c1` was tested, and the growth was 49.5% (inactive). `CCCCC[C@H]1C/C=C2/C(=O)C(Cl)=C[C@@H]2C/C=C\CCCC(=O)O[C@@H](CCCCC)C/C=C2/C(=O)C(Cl)=C[C@@H]2C/C=C\CCCC(=O)O1` was tested, and the growth was -19.1% (active). In the case of `CCC1=C(c2ccc(OC)cc2)C(C)(C)Oc2cc(O)c(CN3CCCC3)cc21`, the growth is reported as 85% (inactive). `COc1cc(OC)cc(C(=O)Nc2cnc(Nc3ccc(N4CCOCC4)nc3)nc2Oc2ccc(C(F)(F)F)cc2)c1` was tested, and the growth was 94.7% (inactive). For `O=S(=O)(NCCNc1nccc(-c2c(-c3ccc(F)c(O)c3)nc3sccn23)n1)c1ccc(Cl)cc1`, the growth was -26.9% (active). With `CCCCc1n(Cc2ccc3ccccc3n2)cc[n+]1Cc1ccc2ccccc2c1` the growth was -46.1% (active). For `c1ccc(CCn2nnc3c(Nc4ccc(N5CCOCC5)cc4)ncnc32)cc1`, the growth was 96.7% (inactive). `O=[N+]([O-])c1cccc(C(c2ccccc2)c2ccccc2)c1` was tested, and the growth was 88.9% (inactive). `CC1=CCC[C@@H]2C1(C)CC[C@H](C)[C@@]2(C)CC1=CC(=O)C(SC(C)(C)C)=CC1=O` (some centres undefined) was tested, and the growth was 56.4% (inactive). For `CC(=O)c1cc2c(N)c(C(=O)Nc3cccc(F)c3C)sc2nc1C`, the growth was 57.1% (inactive). With `CCOc1ccccc1NC(=O)c1cc2ccccc2cc1O` the growth was 48.8% (inactive). For `COc1ccccc1NC(=O)c1ccc(/C=C/C(=O)c2nccn2C)cc1`, the growth was -9.45% (active). For `Cc1ccc(Nc2c(C(N)=O)cnc3ccc(S(=O)(=O)Nc4cc(C)on4)cc23)cc1`, the growth was 113% (inactive). In the case of `CCCCCCCCCCCCCCCC(=O)OC1[C@@H](OC(=O)CCCCCCCCCCCCCCC)[C@@H](C(=O)N[C@@H](CCCCN)C(=O)OC)O[C@H]1n1cnc2c(=O)[nH]c(NC(=O)C(C)C)nc21` (some centres undefined), the growth is reported as 98.3% (inactive). With `CC1(C)CC([P+](c2ccccc2)(c2ccccc2)c2ccccc2)=NN1` the growth was -49.2% (active).
